HT1080NT lethal: kills 2HG-producing HT-1080-NT fibrosarcoma cells; Potency, µM (titrated, usually from 46.1 µM), without a hit: top-dose activity, negative = less viability, usual class: cytotoxic; HT-1080-NT fibrosarcoma viability, CellTiter-Glo ATP luminescence, 48 h; 360,000 compounds, 1.6% hits; AID 686970;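 also: NT is the 2HG producing partner of a matched IDH1 knockdown line; potency is read from the fitted curve at half-maximal effect; 0% = DMSO-treated cells and -100% = media-only wells without cells; nearly all actives have a fitted effect of over 55% in size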
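A 48-hour cytotoxicity screen used HT-1080-NT cells plated 2 hours before compound delivery. ATP-based CellTiter-Glo luminescence measured viability, normalized to DMSO and no-cell controls.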
IL-1B inflam inh: inhibitors of inflammasome signaling (IL-1 beta secretion); THP-1 LPS/ATP IL-1B secretion, AlphaLISA, 16 h; hits give low values; activity change, % at 57.5 µM; 360,000 compounds, 4.7% hits; in the data active = activity change below about -50%; inconclusive = mostly about -30% to -49%
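Secreted IL-1B measured by AlphaLISA bead assay after 16 h compound exposure of THP-1 cells; compounds (final up to 57.5 uM) added 1 h before LPS (250 ng/mL) and ATP (1.25 mM) stimulation; lower signal means less secretion.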
TDP1 cell CPT: DT40-hTDP1 cell growth loss with CPT; chicken DT40 Tdp1-/-;hTDP1 cells + 20 nM CPT, ATP luminescence, 48 h; Potency, µM (titrated, usually from 46.2 µM), for inactives: at the top dose activity change, negative = growth inhibition, actives largely listed as inhibitors; 420,000 compounds, 12% hits; also: potency is read from the fitted curve at half-maximal effect; nearly all actives have a fitted effect of over 55% in size
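Chicken DT40 Tdp1-/- cells complemented with human TDP1, 400 cells/well, exposed to compounds plus 20 nM camptothecin for at least 48 h at 37 C; viability read as ATP content by CellTiter-Glo luminescence.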
DT40 TDP1 no CPT: qHTS for Inhibitors of human tyrosyl-DNA phosphodiesterase 1 (TDP1): qHTS in cells in absence of CPT | DT40 Tdp1-/- hTDP1 cells, no CPT, ATP luminescence, 48 h | Potency, µM (doses to about 46.2 µM), without a hit: at the top dose activity change, negative = growth inhibition, most hits filed as inhibitors | AID 686978, 2013 | 420,000 compounds, 15% hits; also: potency is read from the fitted curve at half-maximal effect; nearly all actives have a fitted effect of over 55% in size
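Growth of hTDP1-complemented DT40 Tdp1-knockout cells is measured by ATP luminescence after at least 48 hr compound exposure at 37 °C, with DMSO substituting for the 20 nM CPT used in the parallel screen.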
HT1080 IDH1KD tx: kills HT-1080 cells with IDH1 knockdown. HT-1080 IDH1 knockdown viability, ATP luminescence, 48 h. Potency, µM (doses to about 46.1 µM), for the others: top-dose activity, negative = toxicity, most hits filed as cytotoxic. 360,000 compounds, 2% hits. AID 686971;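 also: potency is read from the fitted curve at half-maximal effect; 0% = DMSO wells and -100% = cell-free medium wells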
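In this qHTS, HT-1080 cells depleted of IDH1 are exposed for 48 h at 37 °C to compound titrations. Toxicity is scored from CellTiter-Glo luminescence, with DMSO as full viability and medium alone as none.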
Starred values were filed as active, the others as inactive; ? = inconclusive; . = no result shown; [ ] = remark or other dose. Only some compounds are listed: those with a hit (about 19% of all), similar ones and a draw of the others. Unless noted, calls follow the shape of the dose curve; as a rule, active = well fitted curve in the direction sought with a large enough effect; inconclusive = small, poorly fitted or top-dose-only effect, or another doubt; inactive = no such curve, though single readings can be large; an effect the other way counts as inactive or inconclusive. Unless noted, % is scaled to controls: 0 for no effect and ±100 for the full control effect.

SMILES	HT1080NT lethal	IL-1B inflam inh	TDP1 cell CPT	DT40 TDP1 no CPT	HT1080 IDH1KD tx
COc1ccc(CCNC(=O)C2CCN(S(=O)(=O)c3cccc4cccnc34)CC2)cc1OC	1%	28	16µM*	?	3%
CCOC(=O)[C@]12Cc3c(cc(OC)c(OC)c3OC)[C@H]1N(C1CCCCC1)C(=O)c1cc(OC)ccc12	12µM*	-118*	9.2µM*	9.2µM*	12µM*
NCCCNc1nc(N)c([N+](=O)[O-])c(NC2CCCCC2)n1	-27%	-16	4.1µM*	3.7µM*	?
Cc1ccc(-c2nnc(Nc3ccc(CC(N)=O)cc3)c3ccccc23)cc1S(=O)(=O)NCCO	1%	7	-5%	12%	3%
CC(C)C1=NN(C(=O)c2cccnc2)C(O)(C(F)(F)F)C1 (stereo not given)	6%	23	?	?	-2%
Cc1c(NC(=O)C(C)(C)Oc2ccc(Cl)cc2)cccc1-c1nc2ncccc2o1	.	.	16µM*	23µM*	.
CCc1ccc(Nc2nc3c(S(=O)(=O)c4cccc(Cl)c4)nnn3c3ccsc23)cc1	.	.	6.5µM*	4.6µM*	.
O=C(NCc1ccccc1)NCC12CC3CC(CC(C3)C1)C2	0%	-7	?	?	0%
CCCC(=O)Nc1ccc(NC(=O)c2ccccc2F)cn1	4%	-61*	-17%	-4%	2%
COc1cc2ccccc2cc1C(=O)NCC(c1cccs1)N(C)C (stereo not given)	-22%	-76*	?	16µM*	?
COc1ccc(N(CC(=O)NCCC2=CCCCC2)S(=O)(=O)c2ccccc2)c(OC)c1	3%	-8	12%	6%	1%
CC(C)C1Oc2ccccc2N(CC(=O)N(C)C2CCCCC2)C1=O (stereo not given)	-5%	-74*	?	?	-1%
CC(C)SC1=NC(C)(C)C=C(/C=C/c2ccc(Cl)cc2Cl)N1	?	-113*	?	?	?
N#Cc1c(N)nc(N)nc1Nc1ccc(Br)cc1	-3%	5	?	15µM*	1%
CCCCC(NC(=O)c1ccc(C#N)cc1)C(=O)NCCC (stereo not given)	-1%	5	-23%	-20%	-1%
CN(C)c1ccc(CC(=O)N2CCCCC2c2cc(C(=O)Nc3ccccc3Cl)no2)cc1 (stereo not given)	33µM*	-11	-110%	?	?
COc1cc(CN(C(=O)Nc2ccccc2)c2ccccn2)cc(OC)c1OC	.	.	-26%	?	.
CCC(=O)Nc1ccc2c(c1)C(=O)N(C1CCCCC1)C2=O	-3%	-26	?	?	-18%
CCC(CC)c1nnc(NC(=O)c2cc(C(=O)OC)cc([N+](=O)[O-])c2)s1	7%	-8	8%	-15%	-2%
COc1ccc(NC(=S)N2CCN(C(=O)c3ccccc3)CC2)cc1	5%	-3	8%	-11%	2%
O=C(O)/C=C/C(=O)N1CCN(c2cccc(Cl)c2)CC1	-12%	-19	6%	5%	0%
COC(=O)CSc1nc(N)c2c3c(sc2n1)C(c1ccccc1)SC(c1ccccc1)C3 (stereo not given)	?	-100*	4.1µM*	2.6µM*	?
Fc1cccc(Cc2c(C3CCCCC3)nc3ccc(Cl)cn23)c1	-25%	2	?	?	?
CCN(CCCNC(=O)c1cc(Nc2ccc(OC)cc2OC)nc2ccccc12)c1cccc(C)c1	.	.	21µM*	15µM*	.
Cc1cccn2c(=O)nc(SCC(=O)N3CCC(Cc4ccccc4)CC3)nc12	1%	-24	?	?	10%
SMILES	HT1080NT lethal	IL-1B inflam inh	TDP1 cell CPT	DT40 TDP1 no CPT	HT1080 IDH1KD tx
O=C(Oc1ccccc1)N1CCC2(CC1)CN(c1ccccn1)C2	.	.	-2%	?	.
CCOc1ccc(CNC(=O)C2CCN(S(=O)(=O)c3ccc4c(ccn4C)c3)CC2)cc1	.	.	?	-27%	.
Cc1ccc2cc(CCNC(=O)c3cccs3)c(=O)[nH]c2c1	1%	-24	-29%	?	10%
CCN1CCN(S(=O)(=O)c2cc(C(=O)O)ccc2Cl)CC1	10%	20	3%	14%	3%
COc1ccc(S(=O)(=O)N2CCN(C(=O)CN3C(=O)NC(C)(C)C3=O)CC2)cc1	-5%	0	-4%	3%	-3%
CCOc1ccc(N2C(=O)CC(NNc3nc4ccccc4s3)C2=O)cc1 (stereo not given)	-6%	-16	1%	-12%	-7%
CC/C(=C\c1oc2cc3ccccc3cc2[n+]1CC)Nc1ccccc1	-29%	-107*	4.6µM*	13µM*	?
CC1(C)C2CCC1(C)C(NC(=O)COC(=O)c1ccc(S(C)(=O)=O)c([N+](=O)[O-])c1)C2 (stereo not given)	.	.	5µM*	5.6µM*	.
Cc1nc2ccc(NS(=O)(=O)c3ccc(F)cc3F)cc2s1	6%	27	?	?	0%
Cc1nnc(NCc2ccc(F)cc2)c2c1nnn2Cc1ccccc1Cl	.	.	2.9µM*	2.3µM*	.
CN1CCN(c2ncnc3c2ncn3[C@H]2CN(Cc3ccccc3)C[C@@H](CO)O2)CC1	3%	-8	?	-23%	14%
Cc1ccccc1-c1cccc([C@@H]2C[C@H]3CN(Cc4cccnc4)C(=O)[C@]34CCCN24)c1	-6%	0	23µM*	18µM*	-24%
COc1ccc(CN(CC2CCCO2)C(=O)c2cc3sccc3n2C)c(OC)c1 (stereo not given)	-26%	-104*	-9%	?	-25%
COc1ccc(CNc2ncncc2-c2ccc(N(C)C)cc2)c(OC)c1	.	.	18µM*	?	.
COC(=O)Cn1c(=NC(=O)c2cc(-c3cccs3)nc3ccccc23)sc2cc(S(N)(=O)=O)ccc21	-19%	-12	?	9.2µM*	?
COc1ccc2[nH]c3c(c2c1)CCN1C(=O)C(CC(=O)NCc2ccc(OC)c(OC)c2)C[C@H](C(=O)N(C(C)C)C(C)C)[C@@]31C (stereo not given in full)	-3%	-9	?	?	-4%
O=C(C[n+]1ccc(-c2ccccc2)cc1)Nc1ccc([N+](=O)[O-])cc1	-7%	-19	10µM*	15µM*	-1%
Cc1cccc(C(=O)N[C@H]2CC[C@@H](n3cc(C(=O)N4CCCC4)nn3)CC2)c1	.	.	23%[9.04 µM]	-7%	.

Compound activity: PubChem BioAssay, National Center for Advancing Translational Sciences (NCATS)
